Screening results as filed in PubChem BioAssay.
NCOA1 inh: SRC1 coactivator transcriptional activity inhibitors, primary screen, cell-based, luminescence. AID 588354, 2011. Nuclear receptor coactivator 1 (Homo sapiens), Q15788. HEK293 GAL4-SRC1 luciferase reporter. inhibition, % at 3.6 µM. 360,000 compounds, 0.12% hits;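 active = inhibition above the campaign mean plus 3 SD, with each screening campaign given its own cutoff, cut at about 60% in these data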;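 also: 0% = DMSO treated cells and 100% = gossypol at 36 µM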
LRH-1 inv ag: LRH-1 (NR5A2) inverse agonists, primary screen, cell-based, luminescence, HEK293T, StAR-luciferase reporter; LRH-1 transfected, 24 h; inhibition, % at 3.6 µM; 360,000 compounds, 0.13% hits;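 active = inhibition above the mean inhibition of all tested compounds plus 3 SD, cut at about 73% in these data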;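 also: 0% = DMSO wells and 100% = reporter-only cells lacking LRH-1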
NCOA2 inhibitor: inhibition of GAL4-SRC2 driven luciferase reporter, primary screen, SRC2 inhibitor project, cell-based, luminescence; Nuclear receptor coactivator 2 (Homo sapiens), Q15596; HEK293 GAL4-SRC2 luciferase reporter; inhibition, % at 9 µM; 370,000 compounds, 0.17% hits;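 active = inhibition above the mean inhibition of all tested compounds plus 3 SD, set per campaign, cut at about 52% in these data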;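 also: 0% = DMSO treated cells and 100% = cells given Gossypol at 36 µM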
Target sequence (Q15596 whole entry, looked up, the tested form may be a part): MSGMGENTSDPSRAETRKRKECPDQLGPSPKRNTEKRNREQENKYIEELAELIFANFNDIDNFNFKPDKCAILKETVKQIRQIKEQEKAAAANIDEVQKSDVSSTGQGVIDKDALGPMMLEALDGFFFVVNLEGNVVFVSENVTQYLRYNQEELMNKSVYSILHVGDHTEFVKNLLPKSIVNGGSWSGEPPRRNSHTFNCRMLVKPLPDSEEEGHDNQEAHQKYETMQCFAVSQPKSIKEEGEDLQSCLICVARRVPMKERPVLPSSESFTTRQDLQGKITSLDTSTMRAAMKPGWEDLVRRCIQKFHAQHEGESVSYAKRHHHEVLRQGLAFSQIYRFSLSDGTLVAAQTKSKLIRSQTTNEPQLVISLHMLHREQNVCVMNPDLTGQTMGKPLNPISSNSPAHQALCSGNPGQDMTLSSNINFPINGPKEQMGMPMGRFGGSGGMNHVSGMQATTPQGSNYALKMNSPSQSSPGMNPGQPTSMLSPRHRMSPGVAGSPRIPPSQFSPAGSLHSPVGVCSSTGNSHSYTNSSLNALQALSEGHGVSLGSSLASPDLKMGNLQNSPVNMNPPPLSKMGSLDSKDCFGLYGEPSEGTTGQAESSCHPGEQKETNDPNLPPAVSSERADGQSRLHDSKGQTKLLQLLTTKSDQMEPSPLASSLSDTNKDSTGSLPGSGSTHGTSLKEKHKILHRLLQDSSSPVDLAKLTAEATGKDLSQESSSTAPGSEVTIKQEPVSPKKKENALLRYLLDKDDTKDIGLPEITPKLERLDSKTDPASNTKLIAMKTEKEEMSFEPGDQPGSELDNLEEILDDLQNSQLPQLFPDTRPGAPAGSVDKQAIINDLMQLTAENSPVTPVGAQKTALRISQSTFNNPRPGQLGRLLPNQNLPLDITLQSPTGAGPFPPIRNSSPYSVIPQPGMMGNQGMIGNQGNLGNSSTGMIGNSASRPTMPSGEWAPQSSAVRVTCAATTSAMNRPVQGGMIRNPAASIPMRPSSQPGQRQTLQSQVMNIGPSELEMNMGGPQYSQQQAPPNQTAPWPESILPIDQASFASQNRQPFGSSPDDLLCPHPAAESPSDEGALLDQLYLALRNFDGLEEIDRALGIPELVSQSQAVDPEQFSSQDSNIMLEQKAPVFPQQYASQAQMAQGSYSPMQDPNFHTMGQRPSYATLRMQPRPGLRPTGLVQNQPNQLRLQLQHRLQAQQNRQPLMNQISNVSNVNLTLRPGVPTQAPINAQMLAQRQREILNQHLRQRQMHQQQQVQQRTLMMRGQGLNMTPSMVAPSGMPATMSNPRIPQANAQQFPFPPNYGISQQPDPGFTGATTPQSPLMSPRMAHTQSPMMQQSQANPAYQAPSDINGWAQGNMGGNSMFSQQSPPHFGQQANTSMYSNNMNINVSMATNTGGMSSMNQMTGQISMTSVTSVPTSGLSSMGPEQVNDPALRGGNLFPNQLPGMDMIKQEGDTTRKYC
NR2F2 inh: NR2F2 transcriptional activity inhibitors, primary screen, cell-based, luciferase reporter, HEK293T, luminescence | COUP transcription factor 2 (Homo sapiens), P24468 | HEK293T NGFI-A luciferase reporter | inhibition, % at 8.6 µM | 370,000 compounds, 0.7% hits;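 active = inhibition above a per-plate cutoff, mean inhibition of test wells between control levels plus 3 SD, cut at about 38% in these data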;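 also: cells cotransfected with COUP-TFII expression vector driving the NGFI-A reporter; 0% = median of COUP-TF2 test wells and 100% = reporter-only cells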
NCOA3 inh: SRC3 coactivator transcriptional activity inhibitors, primary screen, cell-based, luminescence; AID 588352, 2011; HEK293 GAL4-SRC3 luciferase reporter; 360,000 compounds, 0.17% hits; inhibition, % at 3.6 µM; Nuclear receptor coactivator 3 (Homo sapiens), Q9Y6Q9;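 active = inhibition above a per-campaign cutoff, the mean of all compounds plus 3 SD, cut at about 60% in these data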;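 also: 0% = DMSO-treated cells and 100% = gossypol-treated cells at 36 µM; higher means less SRC3-driven luciferase light from the GAL4 reporter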
Gli-Sufu antag: Gli-Sufu pathway antagonists, primary screen, luciferase luminescence, Sufu-KO-LIGHT cells, uHTS | inhibition, % at 5 µM | 340,000 compounds, 0.74% hits | AID 588413, 2011 | Sufu-KO-LIGHT fibroblasts, Gli luciferase reporter luminescence;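 active = inhibition above about 55%, limit read from the data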;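 also: 0% = DMSO-treated cells and 100% = wells with medium but no cells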
Gli antag conf: Gli-SUFU pathway antagonists, confirmation, single concentration, luciferase luminescence, Sufu-KO-LIGHT cells | shares compounds with Gli-Sufu antag | Gli luciferase reporter | 2,500 compounds, 40% hits | inhibition, % at 5 µM;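 active = mean inhibition at 5 µM reaching about 45%, limit read from the data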;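 also: plate controls were DMSO-treated cells for no effect and wells lacking cells for full effect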
SufuKO cytotox: cytotoxicity in Sufu-KO-LIGHT cells, confirmation, cytotoxicity control for Gli-SUFU antagonist project, cell-based, ATP luminescence, single concentration; shares compounds with Gli-Sufu antag; AID 651994, 2013; cytotoxicity, % at 5 µM; 2,500 compounds, 32% hits;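 active = mean cytotoxicity at 5 µM above about 25%, limit read from the data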;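 also: cells exposed to compound overnight for roughly 16 to 18 hours; plate controls were DMSO wells with cells for no effect and medium without cells for full effect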
Wnt3a cs: Wnt3a reporter signal inhibition, confirmation, counter-screen for Gli-SUFU antagonist project, Wnt-LIGHT cells, luminescence, single concentration. Wnt3a-driven luciferase reporter. AID 651995, 2013. shares compounds with Gli-Sufu antag. inhibition, % at 6.25 µM. 2,500 compounds, 20% hits;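 active = mean inhibition above about 25%, limit read from the data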
Starred values were filed as active, the others as inactive; . = no result shown; ! = not confirmed by another sample. An excerpt weighted towards active compounds, which were near 1.3% of everything screened.

SMILES	NCOA1 inh	LRH-1 inv ag	NCOA2 inhibitor	NR2F2 inh	NCOA3 inh	Gli-Sufu antag	Gli antag conf	SufuKO cytotox	Wnt3a cs
O=C(O)c1ccc(NC(=O)c2cccc(C(=O)Nc3ccc(C(=O)O)cc3)n2)cc1	-19	-3	0	14	-1	66*	16	13	9
CCCN(CC1CC1)C(=O)c1ccc(CNC(=O)c2cccc(Br)c2)cc1	.	.	-9	-16	.	.	.	.	.
COC(=O)c1ccc(OCC(O)CN2CCc3cc(OC)c(OC)cc3C2c2ccccc2)cc1 (centres undefined)	-8	9	1	3	9	58*	27	19	-59
CN[C@H]1C[C@H]2c3cc(-c4ccccc4C)ccc3CCN2C[C@H]1[C@H](C)O	.	.	22	-8	.	.	.	.	.
O=C(CN1CCN(c2nc(-c3ccccc3)cs2)CC1)Nc1ccc(F)cc1F	.	.	11	21	.	.	.	.	.
COc1ccc(OCCC(=O)NCCN2CCOCC2)cc1	-1	8	-15	5	-13	55	21	16	-16
NS(=O)(=O)c1ccc(CCNCc2ccccc2OCc2ccc(Cl)cc2)cc1	-2	1	-4	5	-7	50	15	9	-61
Cc1ccc2c(C)c(C(=O)NCc3ccc(S(N)(=O)=O)cc3)oc2c1C	-6	-9	-2	3	10	59*	28	7	12
CCOc1ccccc1NC(=O)C(=O)N/N=C/c1cc(Br)ccc1O	17	17	-19	9	20	56*	63*	39*	59*
COc1ccc(C(=O)N2CCCCCCC2)cc1OC1CCN(C(C)C)CC1	2	10	17	27	12	65*	26	15	-2
COc1ccccc1CNC(=O)CCNS(=O)(=O)c1ccc2[nH]c(=O)oc2c1	2	-10	7	4	8	57*	.	.	.
CCN(CC)c1ccc(/C=N/NC(=O)c2c(Cl)cnn2C)c(O)c1	22	42	13	-33	76*	87*	68*	33*	59*
O=[N+]([O-])c1ccc(/C=[N+](\[O-])[C@@H]2CCCC[C@@H]2/[N+]([O-])=C/c2ccc([N+](=O)[O-])o2)o1	-61	8	-51	13	-41	76*	67*	-2	21
Cc1ccc(NC(=O)CSc2nc(C)cc(=O)[nH]2)c(C)c1	.	.	-12	4	.	.	.	.	.
COc1ccc2[nH]c(=O)c(CN(C(=O)c3cccnc3)c3ccc(C)cc3)cc2c1	3	10	-17	0	-7	83*	17	5	-7
Cc1ccc(-c2c(C)nn3c(N4CCOCC4)cc(C)nc23)cc1	-21	6	10	-15	-18	56*	.	.	.
CC(=O)CC[C@@H]1CC[C@]2(CCCN(C(=O)c3ccco3)C2)O1	.	.	8	8	.	.	.	.	.
CCCNC(=O)c1ccc2c(=O)c(O)c(-c3ccc(C)cc3)[nH]c2c1	10	25	-56	28	9	33	.	.	.
CC(C)c1ccc(CNc2nc(NCC3CC3)nc3ccsc23)cc1	-2	13	18	31	-8	.	.	.	.
Cc1ccc2c(c1)CCCN2C(=O)CCc1nc2ccccc2c(=O)[nH]1	4	8	21	-17	8	90*	22	55*	-12
CCOC(=O)c1c(C)[nH]c(C(=O)Cn2nnc(-c3ccc(Cl)cc3)n2)c1C	4	-7	3	6	16	56*	12	13	-11
COc1ccc(CN2CCN(Cc3cccc(Oc4ccccc4)c3)CC2)c(OC)c1OC	6	16	-21	14	-7	51	25	26*	-46
CN(C)CCCNc1nc(-c2ccc(Cl)cc2)nc2ccccc12	-11	6	-15	11	-3	69*	35	27*	-73
CCOc1ccc(NS(=O)(=O)c2ccc3c(c2)N(C(C)=O)CCS3)cc1	12	1	9	15	22	55	14	4	9
Cc1[nH]c2ccccc2c1CCN(Cc1cccs1)C(=O)Nc1cccc2c1OCO2	.	.	-14	-24	.	.	.	.	.
SMILES	NCOA1 inh	LRH-1 inv ag	NCOA2 inhibitor	NR2F2 inh	NCOA3 inh	Gli-Sufu antag	Gli antag conf	SufuKO cytotox	Wnt3a cs
Cc1ccc(S(=O)(=O)Nc2cccc3ncccc23)cc1	-3	-4	-9	-16	12	2	.	.	.
CN1/C(=C\C(=O)CSc2cccc[n+]2[O-])C(C)(C)c2ccccc21	-3	-14	-11	1	7	27	.	.	.
Cc1cc(C)nc(OC(C(=O)O)C(OCc2ccccc2)(c2ccccc2)c2ccccc2)n1 (centres undefined)	7	-2	-6	-9	5	5	.	.	.
O=C(c1cc2sccc2n1Cc1ccccc1)N1CCN(c2nc3ccccc3s2)CC1	19	11	5	27	42	58*	68*	33*	-18
CC(C)(C)NC(=O)CN(C(=O)CCC(=O)Nc1nccs1)c1cccc(C(F)(F)F)c1	4	11	1	3	10	55	27	16	-17
CCCC(=O)OC12CCCN(C1)/C(=C/c1ccc(C#N)cc1)C2 (centres undefined)	.	.	6	18	.	.	.	.	.
C#CCNC(=O)C[C@H]1C[C@@]2(C(=O)OC)C(=C[C@H](C(C)C)O[C@@H]2C2CC2)N(CCC2=CCCCC2)C1=O	.	.	18	2	.	.	.	.	.
O=C(CSc1nnc(-c2ccccn2)n1-c1ccc(Cl)cc1)Nc1ccc2c(c1)OCCO2	.	.	8	0	.	.	.	.	.
CC(NC(=O)c1cc(COc2ccccc2)on1)c1nccs1 (centres undefined)	-138	-78	-32	-61	-123	-8	.	.	.
O=C(N/N=C/c1cn(CCOc2ccccc2)c2ccccc12)c1ccncc1	-3	9	-31	13	1	55	18	-1	14
CCOc1cc(CN2CCN(CCc3ccccc3)C(CCO)C2)ccc1OC (centres undefined)	6	20	-10	-12	9	61*	14	5	-19
Cn1nc(-c2ccc(C(=O)N3CCN(Cc4ccccc4)CC3)cc2)c2ccccc2c1=O	1	23	-4	33	11	53	36	6	9
CC(=O)c1ccc(NS(=O)(=O)c2ccc(C)cc2)cc1	7	-1	-17	7	21	55	30	14	11
O=C1C(=O)N(Cc2ccc(-c3ccc(Cl)nc3)cc2)c2ccc(OC(F)(F)F)cc21	.	.	.	-21	.	.	.	.	.
